PubChem BioAssay (EPA / NIEHS)
The source made the active and inactive calls. Rule for the calls, unless noted: active = hit-call score of the fitted dose curve at least 0.9, where 1 is the maximum; inconclusive = response in the unintended direction; inactive = score below 0.9.

Read-out: X-box binding protein 1 (XBP1), XBP1 (gene 7494)
Experiment: LTEA_HepaRG_XBP1: Life Technologies and Expression Analysis (LTEA) Assay for X-box binding protein 1 (XBP1) using HepaRG (AID 2283540; active = hit-call score of the fitted dose curve at least 0.9, where 1 is the maximum; inactive = score below 0.9)
Conditions: mRNA level, 48 h; actives raise or lower the signal
Procedure, shortened: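 HepaRG, 48 h exposure, 8-pt half-log CRC top 100 uM, 0.5% DMSO vehicle, duplicates. Readout: TaqMan qRT-PCR of XBP1 mRNA, housekeeping-normalised (ACTB/GAPDH/POLR2A); bidirectional fit vs DMSO baseline.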

| Compound | AC50 | outcome |
| --- | --- | --- |
| CCN(CC)CCNc1ccc(CNC=O)c2sc3ccc(OC)cc3c(=O)c12 | 30.6 µM (active) | – |
| N#C[C@@H]1CC(F)(F)CN1C(=O)CNC1CC2CCC(C1)N2c1ncccn1 (stereo partly specified) | – | inactive |
| CN(C)C=O | – | inactive |
| O=C(OCCOCCOC(=O)c1ccccc1)c1ccccc1 | – | inactive |
| CCCCCCCCC(=O)O | – | inactive |
| CC[C@H](c1ccc(O)cc1)[C@@H](CC)c1ccc(O)cc1 | 85.6 µM (active) | – |
| CC(C)(C)c1ccc(O)c(C(C)(C)C)c1 | – | inactive |
| O=[N+]([O-])c1ccc(O)cc1 | – | inactive |
| CCCCOCCO | – | inactive |
| OCCC(F)(F)C(F)(F)C(F)(F)C(F)(F)C(F)(F)C(F)(F)F | – | inactive |
| CCC(C)(C)C1CCC(O)CC1 (stereo unspecified) | – | inactive |
| NC(=O)N1C(=O)C(C(=O)c2cc(Cl)cs2)c2cc(F)c(Cl)cc21 (stereo unspecified) | 12.9 µM (active) | – |
| CCCCCCC(=O)O | – | inactive |
| ClC1=C(Cl)C(Cl)(Cl)C(Cl)=C1Cl | – | inactive |
| COCC(C)OCC(C)O (stereo unspecified) | 50 µM (active) | – |
| C[C@@H]1C[C@H]2[C@@H]3CCC4=CC(=O)C=C[C@]4(C)[C@@]3(F)[C@@H](O)C[C@]2(C)[C@@]1(O)C(=O)COP(=O)(O)O | – | inactive |
| CCCCC(CC)COC(=O)CCCCC(=O)OCc1ccccc1 (stereo unspecified) | – | inactive |

| Compound | AC50 | outcome |
| --- | --- | --- |
| O=C(O)Cc1cc(I)c(Oc2cc(I)c(O)c(I)c2)c(I)c1 | – | inactive |
| CCC(=C(c1ccc(O)cc1)c1ccc(OCCN(C)C)cc1)c1ccccc1 | – | inactive |
| CCc1nn(C2CCCCC2)c2cc(C3(C#N)CCC(C(=O)O)CC3)ccc12 (stereo unspecified) | – | inactive |
| CCCCCCCCOC(=O)CCCCCCCCC(=O)OCCCCCCCC | – | inactive |
| Oc1cccc(O)c1 | – | inactive |
| CCc1ccc(CCOc2ccc(CC3SC(=O)NC3=O)cc2)nc1 (stereo unspecified) | – | inactive |
| OCCC(F)(F)C(F)(F)C(F)(F)C(F)(F)C(F)(F)C(F)(F)C(F)(F)C(F)(F)F | – | inactive |
| O=C(O)c1ccccc1C(c1ccc(O)cc1)c1ccc(O)cc1 | – | inactive |
| CCCCCCCCCCCCc1ccccc1S(=O)(=O)O | – | inactive |
| Cc1oc(-c2ccccc2)nc1CCOc1ccc(C[C@H](Nc2ccccc2C(=O)c2ccccc2)C(=O)O)cc1 | – | inactive |
| c1ccc2c(c1)ccc1ccccc12 | – | inactive |
| CCCCC(CC)COC(=O)CCCCC(=O)OCC(CC)CCCC (stereo unspecified) | – | inactive |
| CC(C)CCCCCCOC(=O)CCCCC(=O)OCCCCCCC(C)C | – | inactive |
| COc1ccc([N+](=O)[O-])cc1N | – | inactive |
| Cc1cc(CCN2CCN(c3nsc4ccccc34)CC2)cc2c1NC(=O)CC2(C)C | – | inactive |
| CCCOc1sc(C(=O)N2CCC(c3cc(CN)ccc3F)CC2)c(C)c1Br | – | inactive |

Read-out: not listed separately
Experiment: LTEA_HepaRG_LDH_cytotoxicity: Cytotoxicity Assessment in the Life Technologies and Expression Analysis (LTEA) Assay (AID 2283563);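 for AC50: LDH activity released into spent culture medium as a marker of cell death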
Conditions: not given
Procedure, shortened: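 HepaRG (human liver line), 48 h exposure, 8-pt half-log series from 100 uM, 0.5% DMSO vehicle, duplicates. Read-out: LDH in spent medium. Positive-direction fit vs DMSO baseline.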

| Compound | AC50 | outcome |
| --- | --- | --- |
| CCN(CC)CCNc1ccc(CNC=O)c2sc3ccc(OC)cc3c(=O)c12 | 80.1 µM (active) | – |
| N#C[C@@H]1CC(F)(F)CN1C(=O)CNC1CC2CCC(C1)N2c1ncccn1 (stereo partly specified) | – | inactive |
| CN(C)C=O | – | inactive |
| O=C(OCCOCCOC(=O)c1ccccc1)c1ccccc1 | – | inactive |
| CCCCCCCCC(=O)O | – | inactive |
| CC[C@H](c1ccc(O)cc1)[C@@H](CC)c1ccc(O)cc1 | 76.1 µM (active) | – |
| CC(C)(C)c1ccc(O)c(C(C)(C)C)c1 | – | inactive |
| O=[N+]([O-])c1ccc(O)cc1 | – | inactive |
| CCCCOCCO | – | inactive |
| OCCC(F)(F)C(F)(F)C(F)(F)C(F)(F)C(F)(F)C(F)(F)F | – | inactive |
| CCC(C)(C)C1CCC(O)CC1 (stereo unspecified) | – | inactive |
| NC(=O)N1C(=O)C(C(=O)c2cc(Cl)cs2)c2cc(F)c(Cl)cc21 (stereo unspecified) | 15.8 µM (active) | – |
| CCCCCCC(=O)O | – | inactive |
| ClC1=C(Cl)C(Cl)(Cl)C(Cl)=C1Cl | – | inactive |
| COCC(C)OCC(C)O (stereo unspecified) | – | inactive |
| C[C@@H]1C[C@H]2[C@@H]3CCC4=CC(=O)C=C[C@]4(C)[C@@]3(F)[C@@H](O)C[C@]2(C)[C@@]1(O)C(=O)COP(=O)(O)O | – | inactive |
| CCCCC(CC)COC(=O)CCCCC(=O)OCc1ccccc1 (stereo unspecified) | – | inactive |

| Compound | AC50 | outcome |
| --- | --- | --- |
| O=C(O)Cc1cc(I)c(Oc2cc(I)c(O)c(I)c2)c(I)c1 | 61.9 µM (active) | – |
| CCC(=C(c1ccc(O)cc1)c1ccc(OCCN(C)C)cc1)c1ccccc1 | 80.5 µM (active) | – |
| CCc1nn(C2CCCCC2)c2cc(C3(C#N)CCC(C(=O)O)CC3)ccc12 (stereo unspecified) | – | inactive |
| CCCCCCCCOC(=O)CCCCCCCCC(=O)OCCCCCCCC | – | inactive |
| Oc1cccc(O)c1 | – | inactive |
| CCc1ccc(CCOc2ccc(CC3SC(=O)NC3=O)cc2)nc1 (stereo unspecified) | – | inactive |
| OCCC(F)(F)C(F)(F)C(F)(F)C(F)(F)C(F)(F)C(F)(F)C(F)(F)C(F)(F)F | – | inactive |
| O=C(O)c1ccccc1C(c1ccc(O)cc1)c1ccc(O)cc1 | – | inactive |
| CCCCCCCCCCCCc1ccccc1S(=O)(=O)O | 77.7 µM (active) | – |
| Cc1oc(-c2ccccc2)nc1CCOc1ccc(C[C@H](Nc2ccccc2C(=O)c2ccccc2)C(=O)O)cc1 | 28.7 µM (active) | – |
| c1ccc2c(c1)ccc1ccccc12 | – | inactive |
| CCCCC(CC)COC(=O)CCCCC(=O)OCC(CC)CCCC (stereo unspecified) | – | inactive |
| CC(C)CCCCCCOC(=O)CCCCC(=O)OCCCCCCC(C)C | – | inactive |
| COc1ccc([N+](=O)[O-])cc1N | – | inactive |
| Cc1cc(CCN2CCN(c3nsc4ccccc34)CC2)cc2c1NC(=O)CC2(C)C | 76.8 µM (active) | – |
| CCCOc1sc(C(=O)N2CCC(c3cc(CN)ccc3F)CC2)c(C)c1Br | – | inactive |
